FECH inh: human FECH heme synthesis enzyme inhibition; purified FECH, Ni-mesoporphyrin absorbance 550 nm; calls only at 10 µM (by protocol); 3.3% of 20,000 active; AID 1671448;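 active = enzyme reaction rate more than 3 SD below the solvent-only control wells on the same plate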;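 also: lower slope than DMSO wells means FECH inhibition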
Target sequence (P22830 whole entry, looked up): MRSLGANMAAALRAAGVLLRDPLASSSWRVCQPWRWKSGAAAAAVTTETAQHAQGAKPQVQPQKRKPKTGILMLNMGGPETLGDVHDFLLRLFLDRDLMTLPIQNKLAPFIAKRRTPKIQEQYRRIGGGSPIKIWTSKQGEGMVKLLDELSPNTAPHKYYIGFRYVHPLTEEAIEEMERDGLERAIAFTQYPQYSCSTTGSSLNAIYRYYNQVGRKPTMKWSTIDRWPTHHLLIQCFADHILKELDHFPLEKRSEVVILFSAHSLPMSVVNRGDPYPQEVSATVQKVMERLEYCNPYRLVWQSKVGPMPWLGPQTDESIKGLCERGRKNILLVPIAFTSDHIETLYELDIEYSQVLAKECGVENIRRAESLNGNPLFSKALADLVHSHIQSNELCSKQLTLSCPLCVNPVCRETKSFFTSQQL
Active calls of the source: *; i = inactive; + = active, no number. Only a selection was taken, and hits are over-represented in it overall.

SMILES	FECH inh
Cc1nc(C(C)C)cc(N2CCCC(OCc3ccccn3)C2)n1 (centres undefined)	i
CCC1CN(C(=O)Cn2nc(C)ccc2=O)CCC(=O)N1Cc1ccccc1 (centres undefined)	i
COc1cccc(Nc2nc(N3CCN(c4ccccc4)CC3)nc3c2cnn3-c2ccccc2)c1	i
FC(F)Sc1ccc(Nc2nc(N3CCOCC3)nc3c2cnn3-c2ccccc2)cc1	+
CCOC(=O)c1cc2n(n1)CC(C)(C(=O)NCCC(C)C)N(c1cc(OC)cc(OC)c1)C2=O (centres undefined)	i
Cc1ccc(C(=O)N(Cc2nc3nc(C)cc(C)n3n2)c2cccc(C)c2)cc1	+
Cc1ccc(C)c(S(=O)(=O)N2CCN(Cc3nc4cccnc4n3-c3ccccc3)CC2)c1	i
Cc1ccc2nc(C)c(C(=O)NCCCOc3cccnc3)cc2c1	i
CC(C)C(=O)Nc1nc2n(n1)C(c1ccccc1Cl)C=C(c1ccc(Cl)cc1)N2 (centres undefined)	i
c1ccc(C2CCCN(CCNC3CCSCC3)C2)cc1 (centres undefined)	i
Cc1ccc(CN2CCCN(CC(=O)NCCc3ccccc3)S2(=O)=O)cc1	i
CCc1c(C)nc2ncnn2c1Sc1ccc(NC(=O)NCc2ccccc2)cc1	+
Cc1ccn2c(=O)cc(COc3cccc(NC(=O)c4cccc(Br)c4)c3)nc2c1	i
Cc1cccc(N(Cc2nc3nc(C)cc(C)n3n2)C(=O)c2ccccc2)c1	i
C=CCn1cc(CN(C)Cc2cc(-c3cccnc3)no2)c(C)n1	i
COc1ccccc1C(=O)Nc1cccc(OCc2cc(=O)n3ccc(C)cc3n2)c1	+
CCC(C(=O)N(Cc1nc2nc(C)cc(C)n2n1)c1ccc(C)cc1)c1ccccc1 (centres undefined)	i
COc1ccc(OC)c(NC(=O)CN2CCCN(Cc3ccc(C)cc3)S2(=O)=O)c1	i
O=S1(=O)N(Cc2ccccc2Cl)CCCN1Cc1ccc(F)cc1Cl	+
O=S(=O)(c1ccc(Br)cc1)N1CCN(c2cc(-c3cccc(F)c3)ncn2)CC1	i
CCC(=O)Nc1nc2n(n1)C(c1c(F)cccc1Cl)C=C(c1ccc(C)cc1)N2 (centres undefined)	i
CCCNC(=O)c1ccc(N2CCNC(C(=O)O)C2)nc1 (centres undefined)	i
O=C(Nc1nc2n(n1)C(c1ccccc1Cl)C=C(c1ccccc1)N2)c1ccccc1 (centres undefined)	i
NS(=O)(=O)c1ccc(CCNC(=O)CCN2C(=O)c3cccnc3Sc3ccccc32)cc1	+
CCn1ncc(Cl)c1C(=O)NC(c1nccn1C)C1CC1 (centres undefined)	i
SMILES	FECH inh
COCC1(Cn2cnc(-c3ccccc3)c2-c2cccc3cnccc23)CC1	+
O=C(Nc1ccc2ncsc2c1)c1cccc(CN2CCCC(O)C2)c1 (centres undefined)	+
CCc1ccc(-c2nccn2CCN2CCOCC2)o1	i
O=C(CN1CCCN(Cc2ccccc2)S1(=O)=O)Nc1cccc(Cl)c1	i
CC1c2cccn2CCN1C(=O)CNS(=O)(=O)c1cccs1 (centres undefined)	i
COc1ccc(Nc2cc(C)nc(N3CCN(S(=O)(=O)c4cc(C(C)C)ccc4C)CC3)n2)cc1	i
Cc1cccc(NC(=O)c2ccc(CNc3nc4nc(C)cc(=O)n4[nH]3)cc2)c1	i
CCc1c(C)nc2ncnn2c1Sc1ccc(NC(=O)Nc2ccc3c(c2)OCCO3)cc1	+
CC(=O)Nc1c2n(c3ccccc13)CC(C)(C(=O)NCCC(C)C)N(Cc1ccccc1F)C2=O (centres undefined)	i
CN1CCN(C)C2(CCN(c3ncccc3C(=O)N3CCCC3)CC2)C1	i
O=C(CN1CCCN(Cc2cccc(Cl)c2)S1(=O)=O)Nc1ccc2c(c1)OCO2	i
CCc1cc(CN(C)C(=O)CN2CCOc3ccccc3C2)on1	i
Cc1cccc(C(C)C)c1NC(=O)CN1c2ccc(Br)cc2-c2ccccc2S1(=O)=O	i
Cc1ccc(-c2nc3cccnc3n2CCNS(=O)(=O)Cc2ccccc2)cc1	+
CCOc1ccc(NC(=O)CN2CCCN(Cc3ccccc3)S2(=O)=O)cc1	+
Cc1ccc(CN2CCNC(=O)C2CC(=O)Nc2cnc3n2CCCC3)cc1 (centres undefined)	i
CCC(C(=O)Nc1ccc(Nc2nc(C)cc(Nc3ccc(C)cc3)n2)cc1)c1ccccc1 (centres undefined)	i
Cc1cccc(CN2CC=C(C(=O)Nc3ccc(Cl)cc3)CC2)c1	i
Cc1ccc(Nc2cc(C)nc(N3CCN(S(=O)(=O)c4cccc(F)c4)CC3)n2)cc1	i
Cc1ccc(CN2CCCN(CC(=O)NC3CCCC3)S2(=O)=O)cc1	i
COC(=O)c1cc2ccsc2n1CC(=O)Nc1ccc(C(C)=O)cc1	i
Cc1ccc(C(C)NC(=O)CN(Cc2cnn(C)c2)C2CC2)cc1 (centres undefined)	i
CC(C)OCCCNc1nc(Nc2ccc(Cl)cc2)c2cnn(-c3ccccc3)c2n1	+
O=C(Nc1cccc(Cl)c1)N1CCN(c2cc(-c3ccc(F)cc3)ncn2)CC1	i
COc1cccc(NC(=O)CN2CCN(Cc3ccc(F)cc3)S2(=O)=O)c1	i
SMILES	FECH inh
O=C(CN1CCCN(Cc2ccccc2)S1(=O)=O)NCc1ccc(Cl)cc1	i
COc1ccc(OC)c(-c2ccc3nc(C)ccc3c2)c1	i
Cc1c(Cl)cccc1NCc1nc2nc(C(C)C)cc(=O)n2[nH]1	+
Cc1cc(Sc2ccccc2NC(=O)COc2ccc(Cl)cc2)n2nc(-c3ccccc3)nc2n1	i
CC(C)NC(=O)c1nc[nH]c1C(=O)N1CCCC1	i
COCc1nc2cccnc2n1C1CCN(S(=O)(=O)c2ccc(Br)cc2)CC1	i
CCOc1ccc(CC(=O)Nc2cc(C)nn2-c2ncnc3c2cnn3-c2ccc(Cl)cc2)cc1	+
CCCSc1ncc(CN2CCC(O)(c3ccc(C)cn3)CC2)cn1	i
NS(=O)(=O)c1ccc(NC(=O)c2c(-c3ccccc3)c(-c3ccccc3)n[nH]c2=O)cc1	i
CCCCN(C)c1nc(Nc2cccc(Cl)c2)c2cnn(-c3ccccc3)c2n1	i
CCOC(=O)c1cc2ccsc2n1CC(=O)N(CC)c1ccccc1	+
CNC(=O)C1CCC(Cn2c(=O)c3sccc3n(CC(=O)Nc3cc(C)ccc3C)c2=O)CC1 (centres undefined)	i
O=C(CN1c2ccc(Br)cc2-c2ccccc2S1(=O)=O)Nc1ccc(F)cc1F	i
COc1cccc(C(=O)Nc2cccc(OCc3cc(=O)n4cc(Cl)ccc4n3)c2)c1	i
Cc1cc(C)cc(C(=O)Nc2ccc(Nc3nc(C)cc(N(C)C)n3)cc2)c1	+
O=C(NC1CC1)C1CCCN(C2CCN(C(=O)CCc3cnccn3)CC2)C1 (centres undefined)	i
Cc1ccc(Nc2cc(C)nc(N3CCN(S(=O)(=O)c4ccc(F)cc4)CC3)n2)cc1	i
COc1cc(N2CCOc3c(cc(-c4cccs4)cc3OC)C2)ncn1	i
CC(=O)NCc1nnc2n1CCN(c1ncnc3c1CCC3)CC2	i
CCc1c(C)nc2ncnn2c1Sc1ccc(NC(=O)Nc2ccccc2OC)cc1	i
CCc1ccccc1OCC(=O)Nc1ccccc1SCc1cc(=O)n2c(ncn2C(C)C)n1	i
COc1ccc(N2C(=O)CCS2(=O)=O)cc1S(=O)(=O)Nc1ccccc1	i
O=C(O)CNc1cccc(C(=O)N2CC=CC2)c1	i
Cc1ccc(NC(=O)C2CCCCC2)cc1OCc1cc(=O)n2cccc(C)c2n1	+
CCc1cccc(NC(=O)CCC(=O)NCc2ncc[nH]2)c1	i
CCCCN(CC)c1ncc(NS(=O)(=O)c2ccccc2)cc1C(=O)O	i

Compound activity as filed in PubChem BioAssay.
